Reference: PubChem BioAssay
Activity calls are given as the source filed them.

What was measured:
[1] = test system: Plasmodium falciparum Sir2 (PF13_0152, Sir2A); assay: Plasmodium falciparum Sir2A binding compounds – biochemical, small-molecule microarray, 635 nm fluorescence, primary screen (AID 1098); settings: fluorescence 635 nm, higher = more signal;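 further: score merges spot fluorescence intensity with its signal-to-noise ratio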
[2] = probe aDKK1 binding to arrayed compounds – biochemical, biotinylated probe, 635/667 nm fluorescence, primary screen (AID 1099); settings: small-molecule microarray, higher = more signal;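 further: score merges 667nm spot fluorescence with signal to noise across triplicate slides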
[3] = probe aCHRDL2 binding to arrayed compounds – biochemical, biotinylated probe, 635/667 nm fluorescence, primary screen (AID 1100); settings: small-molecule microarray, higher = more signal
[4] = change in splice reporter luminescence, either direction, cell-based, HEK293, spliceosome inhibition project, primary screen (AID 1101); settings: HEK293 splicing luciferase reporter, 24 h, higher = more signal, called active from +8 up or from −8 down;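 further: HEK293 cells carrying a splicing-competent luciferase reporter gene; test concentration not given here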
[5] = target: Fibroblast growth factor 10 (Homo sapiens) (UniProt O15520); assay: compounds binding fibroblast growth factor 10 – biochemical, small-molecule microarray, 635 nm fluorescence, primary screen (AID 1102); settings: FGF10 binding, fluorescence 635 nm, higher = more signal
Sequence of Fibroblast growth factor 10 (Homo sapiens) (O15520 whole entry, looked up): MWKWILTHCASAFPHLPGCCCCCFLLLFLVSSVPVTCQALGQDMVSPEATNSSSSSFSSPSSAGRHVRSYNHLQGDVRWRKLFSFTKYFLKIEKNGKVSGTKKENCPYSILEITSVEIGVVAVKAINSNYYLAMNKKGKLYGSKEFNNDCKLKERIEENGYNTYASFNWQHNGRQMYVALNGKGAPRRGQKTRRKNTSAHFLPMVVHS

[6] = test system: glycogen synthase kinase-3 (GSK3A per assay name; protocol says GSK3B); assay: compounds binding glycogen synthase kinase-3 – biochemical, small-molecule microarray, 635 nm fluorescence, GSK3A, primary screen (AID 1103); settings: fluorescence 635 nm, higher = more signal; further: the record names both GSK3A and GSK3B
[7] = target: Epidermal growth factor receptor (Homo sapiens) (UniProt P00533); assay: compounds binding epidermal growth factor receptor – biochemical, small-molecule microarray, 635 nm fluorescence, primary screen (AID 1104); settings: EGFR binding, higher = more signal;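 further: score merges 667 nm emission intensity with spot signal to noise over triplicate slides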
Sequence of Epidermal growth factor receptor (Homo sapiens) (P00533 whole entry, looked up): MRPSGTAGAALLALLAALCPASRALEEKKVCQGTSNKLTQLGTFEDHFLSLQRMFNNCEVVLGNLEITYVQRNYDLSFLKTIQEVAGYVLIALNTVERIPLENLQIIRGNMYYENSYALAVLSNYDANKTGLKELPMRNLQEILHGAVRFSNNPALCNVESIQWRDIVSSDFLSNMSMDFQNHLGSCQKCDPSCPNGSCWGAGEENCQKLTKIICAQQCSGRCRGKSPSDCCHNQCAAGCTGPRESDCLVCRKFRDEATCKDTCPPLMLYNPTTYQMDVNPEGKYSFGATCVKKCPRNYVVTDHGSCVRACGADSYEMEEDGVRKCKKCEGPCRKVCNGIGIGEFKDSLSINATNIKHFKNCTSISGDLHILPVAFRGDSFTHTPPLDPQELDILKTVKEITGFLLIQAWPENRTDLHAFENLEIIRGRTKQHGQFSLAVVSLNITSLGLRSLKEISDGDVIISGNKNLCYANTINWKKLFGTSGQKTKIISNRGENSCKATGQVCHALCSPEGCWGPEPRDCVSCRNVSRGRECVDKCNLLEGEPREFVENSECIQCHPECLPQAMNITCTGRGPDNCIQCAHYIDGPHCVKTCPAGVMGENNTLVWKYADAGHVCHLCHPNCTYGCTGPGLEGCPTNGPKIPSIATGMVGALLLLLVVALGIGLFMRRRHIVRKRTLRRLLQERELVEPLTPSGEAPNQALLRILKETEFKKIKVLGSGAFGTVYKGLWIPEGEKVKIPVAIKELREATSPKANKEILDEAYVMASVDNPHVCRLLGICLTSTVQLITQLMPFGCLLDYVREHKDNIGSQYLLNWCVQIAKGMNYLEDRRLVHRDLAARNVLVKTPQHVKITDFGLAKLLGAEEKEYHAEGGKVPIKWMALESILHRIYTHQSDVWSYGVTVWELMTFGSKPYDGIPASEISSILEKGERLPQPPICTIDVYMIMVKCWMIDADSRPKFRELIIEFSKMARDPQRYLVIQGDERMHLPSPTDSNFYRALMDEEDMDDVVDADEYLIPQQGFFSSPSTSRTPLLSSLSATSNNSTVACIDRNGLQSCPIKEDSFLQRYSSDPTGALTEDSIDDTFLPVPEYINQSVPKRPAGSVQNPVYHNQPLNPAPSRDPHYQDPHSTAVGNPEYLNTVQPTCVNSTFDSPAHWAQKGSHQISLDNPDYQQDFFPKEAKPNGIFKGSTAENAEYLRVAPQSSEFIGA

[8] = target: Follistatin-related protein 3 (Homo sapiens) (UniProt O95633); assay: compounds binding follistatin-related protein 3 – biochemical, small-molecule microarray, 635 nm fluorescence, primary screen (AID 1105); settings: FSTL3 binding, higher = more signal;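 further: score merges emission near 667 nm and signal to noise per printed spot across three slides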
Sequence of Follistatin-related protein 3 (Homo sapiens) (O95633 whole entry, looked up): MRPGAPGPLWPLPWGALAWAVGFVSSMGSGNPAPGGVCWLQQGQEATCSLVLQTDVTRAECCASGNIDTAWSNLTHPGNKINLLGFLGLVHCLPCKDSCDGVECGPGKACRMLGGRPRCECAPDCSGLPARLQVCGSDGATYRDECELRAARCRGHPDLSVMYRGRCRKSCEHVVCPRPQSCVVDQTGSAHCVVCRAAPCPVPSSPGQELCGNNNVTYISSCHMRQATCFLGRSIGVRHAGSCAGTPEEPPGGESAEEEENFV

[9] = target: Dickkopf-related protein 1 (Homo sapiens) (UniProt O94907); assay: small molecules binding DKK1 protein – biochemical, small-molecule microarray, 635 nm fluorescence scan, primary screen (AID 1106); settings: higher = more signal;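 further: score merges emission near 667 nm with signal to noise over three replicate slides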
Sequence of Dickkopf-related protein 1 (Homo sapiens) (O94907 whole entry, looked up): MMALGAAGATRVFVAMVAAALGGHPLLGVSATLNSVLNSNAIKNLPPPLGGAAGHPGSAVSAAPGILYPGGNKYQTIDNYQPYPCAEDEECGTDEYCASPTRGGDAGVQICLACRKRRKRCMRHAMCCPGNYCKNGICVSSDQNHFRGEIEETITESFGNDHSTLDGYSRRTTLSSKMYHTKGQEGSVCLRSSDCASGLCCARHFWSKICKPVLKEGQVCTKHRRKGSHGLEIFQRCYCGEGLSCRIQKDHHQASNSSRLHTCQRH

[10] = test system: Inhibin beta A chain (activin A); assay: small molecules binding activin A – biochemical, small-molecule microarray, 635 nm fluorescence scan, primary screen (AID 1107); settings: INHBA, higher = more signal;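 further: mouse activin A protein probed at 4.33 µg/mL on printed slides; score merges bound-protein fluorescence near 667 nm with spot signal-to-noise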
[11] = test system: Human papillomavirus type 1a protein E7 (residues 44-93); assay: small molecules binding HPV E7 44-93 – biochemical, small-molecule microarray, residues 44-93, 635 nm fluorescence, primary screen (AID 1108); settings: fluorescence 635 nm, higher = more signal;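 further: E7 fragment applied at 1 µg/mL in TBST for 1 h at 4 C; score combines spot fluorescence with its signal to noise ratio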
[12] = hepatitis C replication reporter changes, two-sided – Huh7 cells, luciferase reporter, HCV replication inhibitor project, primary screen (AID 1109); settings: Huh7 HCV replicon luciferase reporter, 48 h; higher = more signal;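 further: huh7 hepatoma cells harbouring a luciferase neomycin HCV replicon reporter; luciferase luminescence as measure of HCV replicon replication; test concentration not given here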
[13] = target: Left-right determination factor 2 (Homo sapiens) (UniProt O00292); assay: small molecules binding LEFTY2 protein – biochemical, small-molecule microarray, 635 nm fluorescence scan, primary screen (AID 1110); settings: higher = more signal
Sequence of Left-right determination factor 2 (Homo sapiens) (O00292 whole entry, looked up): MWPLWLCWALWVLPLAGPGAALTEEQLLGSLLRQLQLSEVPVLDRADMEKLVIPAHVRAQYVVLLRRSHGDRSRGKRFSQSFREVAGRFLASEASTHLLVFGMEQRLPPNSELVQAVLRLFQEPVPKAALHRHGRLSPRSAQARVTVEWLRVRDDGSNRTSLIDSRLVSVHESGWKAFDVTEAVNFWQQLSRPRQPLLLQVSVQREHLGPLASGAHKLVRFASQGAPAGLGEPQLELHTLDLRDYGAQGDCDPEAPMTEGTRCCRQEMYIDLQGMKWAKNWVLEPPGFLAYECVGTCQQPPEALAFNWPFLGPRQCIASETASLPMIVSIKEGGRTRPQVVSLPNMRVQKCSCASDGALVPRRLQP

[14] = target: Calmodulin-1 (Homo sapiens) (UniProt P0DP23); assay: small molecules binding calmodulin-1 with EGTA – biochemical, small-molecule microarray, Cy5-labelled CALM1, profiling panel (AID 1111); settings: Cy5-CALM1 binding fluorescence, higher = more signal;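 further: labelled calmodulin applied in Tris saline Tween buffer holding calcium plus EGTA and DTT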
[15] = target: Calmodulin-1 (Homo sapiens) (UniProt P0DP23); assay: small molecules binding Ca-loaded calmodulin-1 – biochemical, small-molecule microarray, Cy5-labelled CALM1, plus calcium, artefact control for SMM control-protein annotation, profiling panel (AID 1112); settings: Cy5-CALM1 binding fluorescence, higher = more signal;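 further: score merges spot fluorescence with signal to noise from triplicate slides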
[16] = probe aWnt5a binding to arrayed compounds – biochemical, biotinylated probe, 635/667 nm fluorescence, primary screen (AID 1113); settings: small-molecule microarray, higher = more signal;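 further: score merges 667 nm fluorescence intensity with signal-to-noise per printed feature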
[17] = probe aShh binding to arrayed compounds – biochemical, biotinylated probe, 635/667 nm fluorescence, primary screen (AID 1114); settings: small-molecule microarray, higher = more signal;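 further: probe is biotin-labelled aShh protein from a stem cell growth factor screen; measures binding of labelled protein to compounds printed on the slide; score merges feature fluorescence at 667 nm with signal-to-noise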
[18] = probe aNog binding to arrayed compounds – biochemical, biotinylated probe, 635/667 nm fluorescence, primary screen (AID 1115); settings: small-molecule microarray, higher = more signal;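 further: probe is biotinylated aNog protein used at 0.15 µg/mL for 1 h at 4 C; z-score combines 667 nm fluorescence of each spot with its signal to noise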
[19] = target: Torsin-1A-interacting protein 1 (Homo sapiens) (UniProt Q5JTV8); assay: compound microarray binding of lysate hLAP1 – cell lysate, small-molecule microarray, COS7 lysate, 635/667 nm fluorescence, primary screen (AID 1116); settings: 635 nm fluorescence, higher = more signal
Sequence of Torsin-1A-interacting protein 1 (Homo sapiens) (Q5JTV8 whole entry, looked up): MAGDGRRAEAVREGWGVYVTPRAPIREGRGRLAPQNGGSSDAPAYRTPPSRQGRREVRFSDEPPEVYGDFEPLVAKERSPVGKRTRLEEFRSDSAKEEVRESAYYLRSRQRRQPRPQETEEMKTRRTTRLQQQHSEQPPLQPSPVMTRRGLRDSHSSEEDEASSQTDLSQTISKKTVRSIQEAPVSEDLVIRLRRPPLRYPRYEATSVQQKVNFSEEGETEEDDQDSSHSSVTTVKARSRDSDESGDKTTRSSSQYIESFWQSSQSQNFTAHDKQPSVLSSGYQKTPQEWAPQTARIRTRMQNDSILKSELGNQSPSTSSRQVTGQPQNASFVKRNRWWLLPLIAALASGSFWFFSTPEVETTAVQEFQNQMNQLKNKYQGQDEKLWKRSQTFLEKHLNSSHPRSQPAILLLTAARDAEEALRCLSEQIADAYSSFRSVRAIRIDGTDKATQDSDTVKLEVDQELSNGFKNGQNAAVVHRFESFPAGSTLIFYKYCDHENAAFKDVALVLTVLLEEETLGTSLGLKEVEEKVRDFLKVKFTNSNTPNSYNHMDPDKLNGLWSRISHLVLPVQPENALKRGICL

[20] = target: Alpha-bungarotoxin (Bungarus multicinctus) (UniProt P60615); assay: compounds binding labelled alpha-BTX control protein – biochemical, small-molecule microarray, Alexa647 label, 635/667 nm fluorescence, artefact control for SMM control protein annotation, profiling panel (AID 1117); settings: alpha-BTX-A647 binding fluorescence, higher = more signal
Sequence of Alpha-bungarotoxin (Bungarus multicinctus) (P60615 whole entry, looked up): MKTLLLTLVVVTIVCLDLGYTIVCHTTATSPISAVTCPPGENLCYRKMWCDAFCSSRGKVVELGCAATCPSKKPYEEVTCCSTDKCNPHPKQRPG

Row | SMILES | composite z-score [1] | composite z-score [2] | composite z-score [3] | z-score [4] | composite z-score [5] | composite z-score [6] | composite z-score [7] | composite z-score [8] | composite z-score [9] | composite z-score [10] | composite z-score [11] | z-score [12] | composite z-score [13] | composite z-score [14] | composite z-score [15] | composite z-score [16] | composite z-score [17] | composite z-score [18] | composite z-score [19] | composite z-score [20]
1 | C=CCN1C(=O)[C@]2(O[C@H](CCn3cc([C@H](O)c4ccccc4)nn3)[C@@H]([Si](C)(C)c3ccc(OC)cc3)[C@@H]2C)c2cc(NC(=O)c3ccc(OC)cc3)ccc21 | 0.73 | -0.125 | 0.349 | -0.768 (inactive) | 0.028 | -0.131 | 0.108 | 0.527 | 0.598 | 0.961 | 1.15 | -4.74 | 0.5 | -0.0632 | -0.564 | -0.0748 | -0.221 | -0.124 | 0.725 | 0.464
2 | COCCCNC(=O)[C@@]1(CCS(=O)(=O)c2ccccc2)COC(c2ccc(OCCCO)cc2)=N1 | 1.37 | 1.56 | 1.47 | 0.0749 (inactive) | 0.946 | 0.878 | -0.318 | -0.0346 | -0.0211 | 0.952 | 0.0612 | -0.46 | -0.241 | 2.65 | 1.26 | 0.0919 | 0.363 | 2.04 | 3.1 | 3.34
3 | COCCOC(=O)N1C(=O)[C@@]2(c3cc(C#CCNC(N)=O)ccc31)[C@H](C(=O)Nc1nc3ccccc3s1)[C@H]1C(=O)O[C@H](c3ccccc3)[C@H](c3ccccc3)N1[C@@H]2c1ccccc1OCCO | 0.678 | 0.376 | 0.812 | -0.549 (inactive) | 1.38 | 0.392 | 0.597 | 1.05 | 0.397 | 1.22 | 0.629 | -1.22 | 0.685 | 0.567 | 0.132 | -0.0405 | 0.142 | 0.355 | 1.05 | 0.771
4 | COC(=O)[C@@]1(Cc2ccc(OC)cc2)[C@H]2c3cc(C(=O)N4CCCC4)n(Cc4ccc(C(F)(F)F)nc4)c3C[C@H]2CN1C(=O)c1ccccc1 | 1.27 | 0.0202 | 0.872 | -4.53 (inactive) | 0.69 | -0.478 | 0.282 | 0.11 | -0.301 | 0.918 | 0.381 | -2.25 | -0.412 | 0.0624 | -0.954 | 0.037 | -0.153 | 0.374 | 0.476 | -0.075
5 | COCCOC(=O)N1C(=O)[C@@]2(c3cc(C#CCCO)ccc31)[C@H](c1ccccc1OCCO)N1[C@H](c3ccccc3)[C@H](c3ccccc3)OC(=O)[C@H]1[C@@H]2C(N)=O | 1.3 | -0.154 | 0.0318 | -1.51 (inactive) | 1.19 | 1.21 | 0.312 | 1.05 | 0.433 | -0.0938 | 1.41 | -1.64 | 0.416 | 1.25 | -0.0732 | 0.002 | 0.0204 | -0.467 | 0.606 | 1.23
6 | CCCNC(=O)[C@@]1(Sc2ccc(C)cc2)CC(=O)N(Cc2ccccc2Cl)[C@@H]1c1ccc(CO)cc1I | 0.958 | 0.147 | 0.864 | -0.766 (inactive) | -0.87 | -0.51 | -1.49 | -1.14 | -1.54 | 0.472 | 0.135 | -2.17 | -1.4 | 0.284 | 0.321 | -0.129 | -0.132 | 1.91 | -0.0631 | 0.461
7 | O=C(NCCN1CCOCC1)[C@@H]1c2ccccc2C(=O)N(Cc2ccc(OC(F)(F)F)cc2)[C@H]1c1ccc(CO)cc1 | -0.0284 | 0.0779 | 1.18 | 0.709 (inactive) | -0.738 | 0.0049 | -0.611 | 0.417 | -1.14 | -0.252 | 1.25 | -1.29 | -0.622 | 0.749 | 0.337 | -0.11 | 0.0756 | 0.99 | 1.19 | 0.0007
8 | CN(C)CCCNC(=O)[C@@H]1c2ccccc2C(=O)N(Cc2ccccc2C(F)(F)F)[C@H]1c1ccc(CO)cc1 | -0.722 | 0.908 | 0.706 | 0.0896 (inactive) | -0.728 | 0.355 | -0.899 | -0.58 | -0.759 | 0.764 | -0.242 | -1.68 | -1.42 | -0.206 | -0.263 | -0.1 | -0.138 | -0.163 | 0.689 | 0.542
9 | COC(=O)C(CC#Cc1ccc2c(c1)[C@]1(C(=O)N2)[C@H](c2ccccc2OCCO)N2[C@H](c3ccccc3)[C@H](c3ccccc3)OC(=O)[C@H]2[C@@H]1C(=O)N1CCc2cc(OC)c(OC)cc2C1)C(=O)OC | 1.56 | 0.0978 | 0.048 | -0.795 (inactive) | 0.71 | 1.3 | 1.02 | 1.26 | 0.882 | 0.279 | 1.37 | -1.68 | 0.541 | 0.0823 | -0.34 | -0.117 | -0.0626 | -0.259 | 1.68 | 0.647
10 | COC(=O)[C@@]1(Cc2ccccc2)[C@H]2c3cc(C(=O)N(C)C)n(CCO)c3C[C@H]2CN1C(=O)c1ccccc1 | 0.621 | 1.25 | 1.21 | 0.395 (inactive) | 0.909 | 0.594 | -0.745 | -0.181 | -0.994 | -0.206 | 0.56 | -0.766 | 0.145 | 2.07 | 1.27 | 0.0511 | 0.0005 | 0.623 | 0.952 | 0.723
11 | O=C(N1CCOCC1)[C@@]1(Cc2ccccc2)COC(c2ccc(OCCCO)cc2)=N1 | 0.666 | 1.23 | 0.84 | -0.694 (inactive) | 0.132 | 0.983 | -0.309 | -0.65 | -0.161 | 0.573 | 1.44 | -1.95 | -0.571 | 1.16 | 0.83 | -0.0161 | -0.288 | -0.221 | 1.38 | 2.35
